This note sets out measurements from ChEMBL document CHEMBL3988442, “University of Dundee, Small-Polar-MMV Screening Library” (2021).

Out of some 48,000 compounds screened, about 13,000 (27%) showed an effect of 50% or more. The list shows a part of the results.

For this experiment, the system named is Wolbachia pipientis. Nature of the experiment: Anti-Wolbachia Cell-Based Screen. The format is functional. Set-up: scale not given: in the data most compounds retested in dose-response had high values. The following applies: 5 µM.
Turning to `Cc1cccc(CN2CCC(NS(C)(=O)=O)CC2)n1`, the “Percent Effect” value was -9.608%.

For the molecule `O=C(N[C@@H]1CN(Cc2ccsc2)[C@@H]2CCCO[C@@H]21)C1CC1`, the “Percent Effect” value is listed as -8.929%.

For the molecule `CC1COC2(CCN(C(=O)Cc3ccncc3)CC2)C1.O=C(O)C(F)(F)F` (stereo unspecified), the “Percent Effect” value is given as 99.32%.

Consider `CN(C)CC(=O)N1C[C@H]2CCC[C@@]2(COc2ccccn2)C1.O=C(O)C(F)(F)F`, for which the “Percent Effect” value was -2.413%.

With `OCC1CCCCN1Cc1cc(O)c2cccc(F)c2n1` (stereo unspecified), the “Percent Effect” value is reported as -10.07%.

As to `O=C(COC1CCCC1)N1CCCN(c2ncccn2)CC1`, the “Percent Effect” value amounted to -14.8%.

Regarding `CC(CNS(=O)(=O)c1cccc(Cl)c1)N1CCN(C)CC1` (stereo unspecified), the “Percent Effect” value was found to be 3.313%.

With `Cn1nccc1C1CCN(CC(O)c2cccc(F)c2)CC1` (stereo unspecified), the “Percent Effect” value is given as -0.7122%.

In the case of `Cc1nccn1CCCN1CCCC(c2ccccc2)C1` (stereo unspecified), the “Percent Effect” value stood at 96.96%.

In the case of `CCOC(=O)N1CC2(CCNCC2)c2cc(Cl)ccc21.Cl`, the “Percent Effect” value is listed as 107.5%.

In the case of `c1cc(CNCC2CNc3ccnn3C2)cc(OC2CCCC2)n1` (stereo unspecified), the “Percent Effect” value came to 105.3%.

Turning to `Cc1ccc(C2CSCCN2CCS(C)(=O)=O)cc1` (stereo unspecified), the “Percent Effect” value worked out at -9.324%.

Turning to `Cc1nnc([C@H]2CCN(CCCc3ccccc3)C2)o1`, the “Percent Effect” value is listed as -2.923%.

With `CC(C#N)CN(C)C(=O)CCNC(=O)OCC(F)(F)F` (stereo unspecified), the “Percent Effect” value was found to be 112.9%.

With `Cc1noc(C)c1CCCNC(=O)Nc1ccc2c(c1)COC2`, the “Percent Effect” value is 12.5%.

As for `O=C(O)CC[C@@H]1CN(c2ncnc3[nH]ccc23)CC[C@@H]1N1CCOCC1`, the “Percent Effect” value is given as -3.371%.

For `CS(=O)(=O)NCCCNCc1cc(F)ccc1Br`, the “Percent Effect” value was 85.45%.

Turning to `O=C(O)C(F)(F)F.O=C(O)C(F)(F)F.c1c(CN2CCCC2)nc2n1CCN(C1CCOCC1)C2`, the “Percent Effect” value was determined as 102.1%.

As to `C[C@H]1C(=O)NC[C@H]2CN(Cc3cccc(F)c3)C[C@H]21.O=C(O)C(F)(F)F`, the “Percent Effect” value is 100.1%.

In the case of `Cn1ccnc1SCc1nc(C(C)(C)NC(=O)OC(C)(C)C)no1`, the “Percent Effect” value was 4.931%.

With `CC(C)C1CN(C(=O)c2cc(=O)[nH]c(=O)[nH]2)CCCN1CC1CC1` (stereo unspecified), the “Percent Effect” value was 26.13%.

In the case of `CCOC(C)c1nc(CN2CCC(NC(C)C)CC2)cs1` (stereo unspecified), the “Percent Effect” value is listed as 9.562%.

`CN(C)C(=O)N1CCN(Cc2ccc3occc3c2)[C@H]2CS(=O)(=O)C[C@H]21`: the “Percent Effect” value was -2.327%.

Turning to `CC(C)[C@H]1CN(C(=O)CC2CCC2)C[C@@H]1N(C)C`, the “Percent Effect” value stood at 88.21%.

On to `O=C(NCc1cc2n(n1)CCCN(Cc1ccc(CO)o1)C2)C1CCC1`, for which the “Percent Effect” value is -16.23%.

Consider `CC(C)CNC(=O)c1cn(C(C)C)cc2c(=O)[nH]nc1-2`, for which the “Percent Effect” value is given as 135.5%.

As for `COCCc1noc(-c2ccc(N[C@H]3CCCCNC3=O)nc2)n1`, the “Percent Effect” value amounted to -20.61%.

`Cc1ccnc(NC(=O)CSCc2cccnc2)c1`: the “Percent Effect” value was -2.126%.

With `CC(C)N1CCCC(C(=O)N2CCN(c3cccc(C(=O)O)c3)CC2)C1` (stereo unspecified), the “Percent Effect” value amounted to 107.1%.

As for `CN(CCO)Cc1nnc(C2CCN(CC(C)(C)C)CC2)n1C`, the “Percent Effect” value worked out at 3.482%.

Regarding `CN1CCN(Cc2n[nH]c(=O)n2CC2CCCCC2)CC1`, the “Percent Effect” value is 12.01%.

On to `CC(=O)Nc1nc(CN2CCn3c(nnc3C(C)C)C2)cs1`, for which the “Percent Effect” value is given as 134.2%.

On to `CC1CCCN(c2ccccc2OCC(=O)NC2CCOCC2)C1` (stereo unspecified), for which the “Percent Effect” value worked out at 10.97%.

Regarding `CC1=N[C@@]2(CC[C@@H]3CN(CC4CC4)C[C@@H]32)C(=O)N1CC1CC1.O=C(O)C(F)(F)F`, the “Percent Effect” value is 106.2%.

On to `c1ccc(-n2ccnc2)c(CNCC2CNc3ccnn3C2)c1` (stereo unspecified), for which the “Percent Effect” value was -6.615%.

Take `CC(C)c1nc2n(n1)CC(NCc1nnnn1C1CC1)CC2` (stereo unspecified): the “Percent Effect” value was found to be 8.252%.

`NC(=O)CN1CCC(C(=O)NCc2nc(-c3ccc(F)cc3)cs2)CC1`: the “Percent Effect” value was 0.3881%.

As for `Cc1n[nH]c(C)c1Sc1ccccc1NC(=O)N1CCOCC1`, the “Percent Effect” value came out at -5.626%.

Turning to `CNC(=O)CN1CCO[C@H]2CN(CC3CCOCC3)C[C@H]21.O=C(O)C(F)(F)F.O=C(O)C(F)(F)F`, the “Percent Effect” value is -17.71%.

In the case of `CC(C)(C)C(=O)N1CC[C@@H]2[C@H](CC1)N(S(C)(=O)=O)CCS2(=O)=O`, the “Percent Effect” value stood at 98.9%.

Consider `Cn1cc(N2CC3(COCCN(Cc4ccsc4)C3)OCC2=O)cn1.O=C(O)C(F)(F)F` (stereo unspecified), for which the “Percent Effect” value is given as -6.124%.

Take `O=C(c1cnccn1)N1CCC2(CCN(Cc3ccsc3)C2)CC1`: the “Percent Effect” value is reported as 113.3%.

With `O=C(c1ccc(O)cn1)N1CCOC(Cc2cccc(C(F)(F)F)c2)C1` (stereo unspecified), the “Percent Effect” value is reported as 9.036%.

On to `CCCc1n[nH]c(C2CN(C(=O)c3ccc4c(c3)COC4)CCO2)n1` (stereo unspecified), for which the “Percent Effect” value came to 124.9%.

As for `COc1ccccc1OCCCc1cncc(C(N)=O)c1`, the “Percent Effect” value is recorded as -13.5%.

As for `CCNc1ncc(C(=O)NC2CCc3ccccc3C2)cn1` (stereo unspecified), the “Percent Effect” value is 2.788%.

Take `O=C(COc1coc(CN2CCCC2)cc1=O)NCc1ccccc1Cl`: the “Percent Effect” value worked out at 13.29%.

Take `Nc1nc(CN2CCOC(Cn3cncn3)C2)nc2ccccc12` (stereo unspecified): the “Percent Effect” value was -0.7232%.

For the molecule `CCN1CCOCC2(CCCN(C(=O)c3cnccn3)C2)C1` (stereo unspecified), the “Percent Effect” value is recorded as 95.08%.

In the case of `Cc1nn2cccnc2c1C(=O)NCc1ccccc1OCC1CC1`, the “Percent Effect” value was found to be 6.014%.

With `COc1ccc(C(=O)N2CCC(Oc3cccc(C)c3)(C(=O)O)CC2)o1`, the “Percent Effect” value was -1.031%.

Regarding `CNC(=O)[C@@]12CCC3(CCN(S(C)(=O)=O)CC3)[C@@H]1CN(S(C)(=O)=O)C2`, the “Percent Effect” value is 14.17%.

As for `COCC(=O)N[C@H](C)c1onc(-c2ccc(OC)cc2)c1C(=O)O`, the “Percent Effect” value was 9.623%.

As to `Cn1cc(-c2ccnc(NCC3CC3)n2)cn1`, the “Percent Effect” value is recorded as -5.433%.

Take `CCC(=O)N1CCCN(Cn2nc(C)c(Br)c2C)CC1`: the “Percent Effect” value turned out to be 116.5%.

For `Cc1cncc(C2CCCN(C(=O)c3scnc3C)C2)n1` (stereo unspecified), the “Percent Effect” value is -6.162%.
